The source of these data is PubChem BioAssay (NCI).

This is part of a sample that, as a whole, favours compounds with a hit. Of some 83,000 tested, about 20% had one in any assay.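 Percent growth is the endpoint: 0 to 100 indicates growth inhibition (40 means 60% inhibition), 0 means no net growth, and negative values indicate cell death.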 A number with no mark means an inactive call. The source made the active and inactive calls. The calls were made as follows: active = growth percent below 10; inactive = the rest.

This assay concerns HL-60(TB) leukemia. Kind of assay: NCI-60 one-dose screen, 48 h (100 = growth as untreated, 0 = no growth, -100 = all killed). To be noted: 10 µM unless noted.
For the compound `CC1(C)O[C@H]2OC3CCC(=O)CC3(O)[C@H]2O1` (stereo partly drawn), the growth was 102%.
Take `C=C1C(=O)O[C@H]2[C@H]1CC/C(COC(=O)n1ccnc1C)=C\CC[C@@]1(C)O[C@@H]21`: the growth is 83.2%.
In the case of `C=C(C)[C@@H]1C[C@H](O)Cc2cc(Cl)cc(Cl)c2N1` it was 112%.
Consider `COc1ccc(/C=C2\CN(Cc3cn(CCNc4ccnc5cc(Cl)ccc45)nn3)C/C(=C\c3ccc(OC)c(OC)c3)C2=O)cc1OC`, for which the growth is -11.3% (active).
Turning to `COc1ccc(/C(=N/O)c2cc(OC)c(OC)c(OC)c2)c(OC)c1N`, the growth is -24.6% (active).
The result for `NC(=N\N=C/c1ccc(Cl)cc1Cl)/C(N)=N\N=C/c1ccc(Cl)cc1Cl` reads 79.7%; that for `Cc1ncc(C(=O)Nc2ccc(CN3CCN(C)CC3)c(C(F)(F)F)c2)cc1C#Cc1cnc2cccnn12`, -28.2% (active).
For `COc1ccccc1CNc1c2ccccc2nc2ccccc12`, the growth was 44.8%.
Turning to `NC(=O)c1cc(Cl)ccc1NC(=O)COc1ccccc1`, the growth is -0.779% (active).
In the case of `CCn1c(Cc2ccccc2Nc2c(Cl)cccc2Cl)nnc1SCC(=O)Nc1cccc(OC)c1` it was 53.6%.
The result for `Cc1[nH]n(C(=O)c2ccncc2)c(=O)c1N=Nc1ccc(O)c(C(=O)O)c1` reads 53.4%; that for `COc1cc(C2CC(c3ccc(C)cc3)=NN2C(C)=O)ccc1Oc1ccnc2cc(Cl)ccc12` (stereo not drawn), 100%; that for `Cc1ncc(C(=O)Nc2ccc(CN3CCN(C)CC3)c(C(F)(F)F)c2)cc1C#Cc1c(N)ncc2ccc(C#N)cc12`, 45.8%.
